Screens: PubChem BioAssay, several laboratories
Shn3 3UTR inh = inhibitors of Schnurri-3 3'UTR reporter in osteoblasts. Clone20 osteoblast Shn3 3'UTR firefly luciferase, 24 h. inhibition, % at 12.5 µM. 360,000 tested, 0.52% active. AID 588674;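 active means mean inhibition of at least 75% with every replicate also reaching 75%; inconclusive means mean inhibition at least 75% but some replicate below; inactive means mean inhibition below 75%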;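 further: 0% = median of neutral control wells and 100% = pilot-screen positive control compound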
KKLEB tox = reduces viability of KKLEB cystic fibrosis airway cells; 360,000 tested, 0.36% active; activity change (cytotoxicity), % at 5 µM; AID 602141; KKLEB CF airway cells viability, ATPlite luminescence, overnight; active compounds read low; cells stimulated with P. aeruginosa culture filtrate;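 active means corrected activity change at or below -50% at 5 µM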
Peg3 promoter = inhibitors of Peg3 promoter; HeLa PEG-Prom luciferase reporter, luminescence, overnight; inhibition, % at 20 µM; 360,000 tested, 1.7% active; AID 588405;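 active means inhibition of at least 50% at 20 µM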
CF NFkB inh = inhibitors of cystic fibrosis induced NF-kB; inhibition, % at 5 µM; KKLEB NF-kB-GFP reporter, PAF-induced, GFP fluorescence overnight; 360,000 tested, 0.86% active; AID 588850;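 active means at least 50% inhibition at 5 µM, scaled per plate between neutral and stimulator controls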;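 further: PAF is a Pseudomonas aeruginosa culture filtrate used as stimulus; plate controls were PAF-stimulated DMSO wells for no effect and unstimulated DMSO wells for full effect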
HIF-2a inh = HIF-2a inhibition | 786-0 RCC cells HIF-2a reporter, luciferase luminescence, overnight | inhibition, % at 18.8 µM | 360,000 tested, 0.72% active;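 active means inhibition of the luminescence signal of 40% or more relative to plate controls, in a single-dose primary screen at 18.75 µM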
MITF TRPM1 inh = MITF TRPM1 promoter inhibition in SK-MEL-5 cells; SK-MEL-5 TRPM1 promoter luciferase, 24 h; inhibition, % at 12.5 µM; 330,000 tested, 0.83% active; AID 488899;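 active means mean inhibition across replicates of 60% or more, whatever share of single replicates reaches that level; inconclusive means some that reach 60%, reason not given; inactive means mean inhibition across replicates below 60%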
* hit, by the source's call; ? = inconclusive; . = no result given; ! = a repeat was not active. The list is not random: actives were taken first. Their share in the collection is about 2.7%.

SMILES	Shn3 3UTR inh	KKLEB tox	Peg3 promoter	CF NFkB inh	HIF-2a inh	MITF TRPM1 inh
COc1ccc(NC(=O)C2(C)Cc3c(-c4cccc(NC(C)=O)c4)ccnc3O2)cn1 (stereo unspecified)	-14.6	-14.1	-2.8	30.0	25.9	.
CCOc1ccc(-n2c(-c3ccc(OC)cc3)c[n+]3c2CCCCC3)cc1	85.4*	-6.5	9.6	5.0	16.6	77.3*
c1ccc(COc2ccccc2CNC23CC4CC(CC(C4)C2)C3)cc1	-7.7	-11.9	74.6*	19.2	13.0	6.8
O=c1[nH]c(CSc2nc3ccccc3s2)nc2ccccc12	-30.1	-5.1	-139.1	3.4	-187.4	-28.5
COc1cc(CC(=O)N2CCc3ccccc32)cc(OC)c1OC	17.4	-9.1	4.4	-10.6	11.3	8.8
CCOC(=O)c1c(-c2ccccc2)csc1NC(=O)c1ccc(N2C(=O)CCC2=O)cc1	-5.2	-57.1*	11.6	69.4*	15.0	-1.2
Cc1cc(N2CCN(C)CC2)nc2ccc(NC(=S)N3CCN(c4ccc(F)cc4)CC3)cc12	4.0	-1.1	66.1*	-4.0	19.2	22.1
Cc1cc(C2=NNC(=NC3CC3)SC2)c(C)n1-c1ccccc1	94.1*	-14.4	103.3*	-9.6	91.3*	100.4*
CC(C)(C)c1ccc(C(=O)NC(=S)NNC(=O)c2cccs2)cc1	-9.5	-39.9	-54.5	57.9*	-91.6	-1.3
CCc1ccc(C2CC(c3ccccc3)Nc3nc(N)nn32)cc1 (stereo unspecified)	1.9	2.8	-1.2	7.0	4.7	-1.0
CC(O)(c1ccc(F)c(F)c1)c1nc(-c2cc3ccccc3o2)cs1 (stereo unspecified)	-9.2	8.9	7.7	-8.1	-39.0	.
Cc1cccc(NC(=O)c2cc3c(=O)n4ccccc4nc3n(CC(C)C)c2=N)c1	1.2	-30.1	54.0*	-0.7	-3.5	21.7
NC(=S)NN=Cc1nccc2ccccc12	79.2	-74.4*	-57.6	86.7*	-155.4	38.0
Cc1ccc(C(NC(=O)C2CCN(CCOc3ccccc3)CC2)c2ccccn2)cc1 (stereo unspecified)	5.8	-5.0	-9.2	-13.7	0.2	.
COc1ccccc1C(=O)O/N=C(\N)c1ccccn1	-37.9	-7.5	-133.8	-6.2	-148.5	-5.7
O=C(C1CCCN(c2ncnc3c2nc2n3CCCCC2)C1)N1CCN(c2ccc(Cl)cc2)CC1 (stereo unspecified)	39.9	-9.0	56.3*	-16.0	21.6	3.7
Cc1cnc(C=NNC(N)=S)c2cccc(N)c12	84.5	-5.0	32.4	3.8	-12.3	65.7*
O=C(CCNC(=O)N1CC(=O)Nc2ccccc21)NCc1cccc(C(F)(F)F)c1	-7.9	7.3	4.6	-13.3	7.8	.
CCOc1ccc(/C=C/C(O)=C2/C(=O)NC3(C)CC2c2ccccc2O3)cc1OC (stereo unspecified)	5.0	-10.8	36.9	14.9	22.1	51.3
COc1cc(/C=C2\C(=O)N(c3ccc(NC(C)=O)cc3)N=C2c2ccccc2)ccc1O	9.3	4.9	-14.2	-10.0	-2.2	1.6
CC1(C(=O)Nc2ccc3ccccc3c2)CCC(=O)N1CCCn1ccnc1 (stereo unspecified)	-6.6	-11.5	-13.1	12.2	12.4	.
Cc1ccc(N/C=C/C(=O)c2cccs2)cc1	9.9	-53.6*	15.0	-30.4	-34.9	30.9
O=C1Nc2cc(C(=O)NCCCN3CCCC3)ccc2S/C1=C\c1ccccc1	-24.6	-11.1	90.9*	6.4	-4.1	96.0*
COc1ccc(C(C)=O)cc1CN1C(=O)C(C)ON=C1c1cccc(C(F)(F)F)c1 (stereo unspecified)	1.7	-8.0	7.0	10.0	12.8	.
CCCc1cnc(Nc2nc(C(N)Cc3ccc(C(F)(F)F)cc3)cs2)nc1 (stereo unspecified)	-6.8	-7.3	96.5*	17.3	26.9	.
SMILES	Shn3 3UTR inh	KKLEB tox	Peg3 promoter	CF NFkB inh	HIF-2a inh	MITF TRPM1 inh
C=CCNc1nc(NCc2ccc(NC(C)=O)cc2)c2sc(-c3ccccc3)cc2n1	-9.3	-60.5*	-116.0	-6.6	-62.7	.
CC(=O)Nc1ccc(S(=O)(=O)N2CCN(c3nc(NC4CCCC4)c4ccccc4n3)CC2)cc1	14.7	-8.2	84.7*	14.1	5.8	24.3
O=C1/C(=C\c2ccccc2)SC(=S)N1CCC(=O)N1CCCCC1CCO (stereo unspecified)	-74.1	14.8	15.5	3.0	1.6	-11.9
CN1C(=O)/C(=C/c2cc(N=Nc3ccccc3)ccc2O)SC1=S	18.0	-52.4*	16.4	74.3*	-55.6	15.8
CCc1ccc2nc(N(CCCN(C)C)C(=O)c3ccc(C(=O)c4ccccc4)cc3)sc2c1	-29.6	-20.6	101.8*	18.1	-3.3	-7.1
CC(c1nc2ccccc2n1Cc1ccccc1)n1c(-c2cnccn2)nc2ccccc21 (stereo unspecified)	.	.	.	.	11.0	.
O=C(Nc1nc(-c2ccccn2)cs1)c1ccc([N+](=O)[O-])o1	87.7*	5.5	46.0	10.0	-17.2	61.5*
Cc1cccc(N2CCN(C3C(=O)Nc4ccccc4-n4nnnc43)CC2)c1C (stereo unspecified)	.	.	.	.	20.0	.
CN(C)c1ccc(/C=N/NC(=S)NCc2ccco2)cc1	-33.6	9.0	-66.6	6.8	-60.1	-36.5
COc1cc(-c2cc(C(=O)NCc3ccco3)c3ccccc3n2)cc(OC)c1OC	13.0	-4.8	29.0	-20.6	5.3	2.9
CCCNC(=O)c1cc2c(c(-c3cccc(-c4ccc(F)cc4)c3)n1)[C@H](CCO)N(S(=O)C(C)(C)C)C2 (stereo partly specified)	-9.2	-25.3	50.7*	-14.9	26.0	.
O=C(/C=C/[C@H]1O[C@@H](n2ccc(=O)[nH]c2=O)[C@H](O)[C@@H]1O)NCc1ccco1	5.6	-1.5	7.0	0.9	14.4	.
COc1cc(/C=C/C(=O)O)ccc1O	0.0	1.3	7.2	-16.0	20.1	.
COc1ccc([C@H]2C[C@@H](O)[C@H](n3cc(C4CC4)nn3)CN2C(=O)C2CCCCC2)cc1	-15.9	1.3	-2.2	-17.0	15.8	.
O=C(CSC1=NS(=O)(=O)c2ccccc21)Nc1ccccc1	-23.1	3.2	71.1*	11.7	-52.4	48.6
CC(=NNc1ccc2ccccc2n1)c1ccccc1O	17.9	-37.1	36.6	-34.9	43.4*	.
Cn1c(=O)cc(SCC(=O)Nc2cccnc2)c2ccccc21	-13.9	-4.3	-24.9	-6.3	-44.6	-21.9
COC(=O)[C@@]12C[C@@H](CC(=O)N3CCOCC3)C(=O)N(Cc3ccco3)C1=CCC(C)(C)C2	.	.	.	.	2.7	.
CN(Cc1ccccc1)C(=O)c1cccc(NC(=O)Cc2ccc([N+](=O)[O-])cc2)c1	88.0*	-4.2	21.3	1.4	0.1	16.8
CCOC(=O)c1ccc2nc(NC(C)=O)sc2c1	-64.0	-8.2	-211.3	7.2	-213.1	-38.4
CCOC(=O)C1=CCN(S(=O)(=O)c2ccccc2Cl)C1c1cccc(F)c1 (stereo unspecified)	19.9	-9.9	18.3	3.0	16.2	.
